From PubChem
Many of the other results were omitted from the sample, so hits are more common in it than they were.
TTR transcr act: TTR transcription activators in neuroblastoma reporter cells, primary screen, cell-based, luminescence, SH-SY5Y, TTR promoter Gaussia luciferase; activation, % at 16.7 µM; 100% = recombinant luciferase protein wells; 92,000 tested, 1.3% active;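 active means activation above the mean of all tested compounds plus 3 SD, cut at about 9.5% in these data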;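 further: cells exposed to compounds for one day before reading; 0% = median of all test compound wells on the plate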
HuH7 TTR inh: TTR promoter reporter inhibitors in hepatoma cells, counter-screen for TTR transcription activator project, cell-based, luminescence, HuH7 hepatoma; shares compounds with TTR transcr act; HuH7 TTR promoter-Gaussia luciferase reporter; inhibition, % at 16.7 µM; 1,100 tested, 4% active; AID 1117279, 2014;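 active means average inhibition above the solvent-only control wells' mean plus 3 SD, cut at about 15% in these data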;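 further: 0% = cells with DMSO only and 100% = cells with inhibitor control FD; inhibitors lower well luminescence so higher value means more inhibition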
TTR up confirm: TTR transcription activators, retest, confirmation, cell-based, luminescence, SH-SY5Y, triplicate | shares compounds with TTR transcr act | SHSY5Y TTR promoter Gaussia luciferase; 100% = purified Lucia enzyme wells, no cells | activation, % at 16.7 µM | 1,100 tested, under 10 active;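 active means mean activation above a set limit taken from the earlier primary screen, cut at about 11% in these data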;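 further: 0% = DMSO-treated cells and 100% = recombinant Lucia luciferase without cells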
* marks the source's active call; other numbers are inactive results.

What do the screens show for `CC1(c2nnnn2Cc2ccccc2)CCCC(=O)N1Cc1cccs1` (stereo not given)?
TTR transcr act: 0.2

What do the screens show for `O=S1(=O)c2c(cccc2N2CCC[C@@H]2CO)O[C@H]2CCN1C2`?
TTR transcr act: 4.0

Results for CCC(CC)c1nnc(NC(=O)CCN2C(=O)c3ccccc3C2=O)s1 ?
TTR transcr act: 15.4*; HuH7 TTR inh: -17.6; TTR up confirm: -0.1

Results for CN(Cc1ccccc1)C(=O)c1[nH]cnc1C(=O)NCC(=O)OC(C)(C)C ?
TTR transcr act: 10.6*; HuH7 TTR inh: -15.7; TTR up confirm: 22.1*

How did Cc1ccc2nc(SCC(=O)NC3CC3)[nH]c2c1 do in these assays?
TTR transcr act: -1.2

How did COc1cccc(OCc2cc(C(=O)N3CCCC3c3ccccn3)no2)c1 (stereo not given) do in these assays?
TTR transcr act: -1.3

What do the screens show for `O=C(Cn1cnc2c(NC(=O)OCc3ccccc3)ncnc21)NCc1ccccn1`?
TTR transcr act: 2.3

What do the screens show for `COc1cc(-c2csc(N3CCC(C(N)=O)CC3)n2)cc(OC)c1OC`?
TTR transcr act: 1.9

How did O=C(NCc1ccccc1)c1cc(=O)c2ccccc2o1 do in these assays?
TTR transcr act: 26.2*; HuH7 TTR inh: -12.6; TTR up confirm: 4.3

What do the screens show for `O=S1(=O)c2ccc(N3CCC[C@H]3CO)cc2OCCCN1C1CC1`?
TTR transcr act: 1.2

Results for O=C(CCN1CCOCC1)NCc1ccccc1 ?
TTR transcr act: 0.9

What do the screens show for `O=C(NCc1ccccc1Br)c1ccco1`?
TTR transcr act: 3.6

How did COC(=O)[C@@]12CCCCC=C1N(CCc1ccc(Cl)cc1)C(=O)[C@H]2CC(=O)NCc1cccc2ccccc12 do in these assays?
TTR transcr act: -1.2

Results for Cc1ccccc1OCCn1c(C)nc2ccccc21 ?
TTR transcr act: -2.1

What do the screens show for `CCC(C(=O)NCc1ccccc1)n1c(-c2cccs2)nc2ccccc21` (stereo not given)?
TTR transcr act: 11.4*; HuH7 TTR inh: -5.9; TTR up confirm: 1.5

Results for COc1cc(CN2CCCC(CO)(Cc3ccccc3)C2)ccc1O (stereo not given) ?
TTR transcr act: -0.5

What do the screens show for `CCN1C(=O)[C@H]2[C@H]3CN=C(SCc4ccc(C#N)cc4)N3[C@@](C)(C(=O)OC)[C@H]2C1=O`?
TTR transcr act: -1.1

Results for COc1ccc(Br)cc1/C=N/NC(=O)c1nc(-c2ccccc2)n2c1CCCCC2 ?
TTR transcr act: -1.1

What do the screens show for `C[C@H]1[C@H](NC(=O)c2ccc(C(C)(C)C)cc2)CC[C@@]23CCCN2C(=O)CCC[C@@H]13`?
TTR transcr act: 1.1

How did Cc1ccc(S(=O)(=O)N2[C@@H](c3ccccc3F)C(C(=O)O)=CC[C@H]2c2cccs2)cc1 do in these assays?
TTR transcr act: 12.6*; HuH7 TTR inh: -0.5; TTR up confirm: 1.5

How did Cc1ccc(NC(=O)CSCC(=O)N(C)CC(=O)Nc2cccc(F)c2)cc1 do in these assays?
TTR transcr act: -0.5

What do the screens show for `Cn1c(NC(=O)c2ccccc2C(F)(F)F)cc(=O)n(C)c1=O`?
TTR transcr act: -0.5

Results for CN1CCC(N2CCN(C3CN(Cc4ccc(F)cc4)S(=O)(=O)C3)CC2)CC1 (stereo not given) ?
TTR transcr act: 12.2*; HuH7 TTR inh: -7.4; TTR up confirm: -0.1

How did CCOC(=O)[C@]12CCCC=C1N(CCCOC)C(=O)[C@@H]2CC(=O)N1CCN(C(=O)c2ccco2)CC1 do in these assays?
TTR transcr act: -1.1

What do the screens show for `C[C@H]1[C@@H](NC(=O)c2ccc(C(F)(F)F)cc2)CC[C@@]23CCCN2C(=O)CCC[C@@H]13`?
TTR transcr act: -0.2

Results for O=C1c2ccccc2C(=O)N1CCc1nc(-c2ccccn2)no1 ?
TTR transcr act: 0.1

How did Cc1nc(SCC(=O)NC(C)(C)C)c2c(-c3cccs3)csc2n1 do in these assays?
TTR transcr act: 13.6*; HuH7 TTR inh: -16.2; TTR up confirm: -0.1

What do the screens show for `CC1=C(C(=O)N(C(C)C)C(C)C)CC(CC(=O)NCc2cccs2)C(=O)N1Cc1ccc(F)cc1` (stereo not given)?
TTR transcr act: 0.9

What do the screens show for `O=C(COc1ccc(-n2cnnn2)cc1)Nc1ccc(F)cc1`?
TTR transcr act: 6.0

Results for C[C@H]1[C@H](N(C)C)CC[C@@]23CCCN2C(=O)CCC[C@@H]13 ?
TTR transcr act: 2.8

What do the screens show for `O=C(CNC(=O)c1[nH]cnc1C(=O)N[C@@H](Cc1ccccc1)C(=O)OCc1ccccc1)OCc1ccccc1`?
TTR transcr act: 5.0
